The source of these data is PubChem BioAssay (EPA / NIEHS).

The structures appear in SMILES notation. Where “and” joins values, the source holds several entries; their conditions need not be identical. Equal entries are not always repeated. Records with an inconclusive call do not appear. Where a structure was tested more than once in an assay, its records may differ in their call. Calls of active or inactive are those of the source. Rule for the calls, unless noted: active = hit-call score of the fitted dose curve at least 0.9, where 1 is the maximum; inactive = score below 0.9.

The target of assay [1] is Nuclear respiratory factor 1 (Homo sapiens) (UniProt Q16656). Put plainly: ATG_NRF1_CIS: Attagene CIS-FACTORIAL HepG2 Assay for human Nuclear Respiratory Factor 1 (NRF1) Orphan Gene (AID 2282987). To be noted: HepG2 NRF1 cis-element reporter, Attagene multiplex; actives raise or lower the signal. The gist of the method: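 HepG2 cells transiently transfected with multiple cis-regulated reporter units, exposed 24 h. Reporter mRNAs measured by RT-PCR, fluorescent labelling, HpaI digestion and capillary electrophoresis; bidirectional fitting against DMSO.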
Sequence of Nuclear respiratory factor 1 (Homo sapiens) (Q16656 whole entry, looked up): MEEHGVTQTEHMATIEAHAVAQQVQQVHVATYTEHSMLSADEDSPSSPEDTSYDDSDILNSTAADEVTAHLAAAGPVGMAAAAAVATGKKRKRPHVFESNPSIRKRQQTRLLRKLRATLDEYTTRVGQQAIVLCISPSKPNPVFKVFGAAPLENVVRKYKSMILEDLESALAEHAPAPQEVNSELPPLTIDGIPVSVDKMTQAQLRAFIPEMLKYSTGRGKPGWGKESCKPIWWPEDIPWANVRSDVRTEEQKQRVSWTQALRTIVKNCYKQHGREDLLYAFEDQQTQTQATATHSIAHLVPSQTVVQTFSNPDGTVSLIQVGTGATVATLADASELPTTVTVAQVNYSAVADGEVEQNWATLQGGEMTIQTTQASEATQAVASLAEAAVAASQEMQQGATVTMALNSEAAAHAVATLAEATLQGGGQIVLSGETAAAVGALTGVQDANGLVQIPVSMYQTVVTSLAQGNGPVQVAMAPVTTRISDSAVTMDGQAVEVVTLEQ

Assay [2] deals with Myc proto-oncogene protein (Homo sapiens) (UniProt P01106). Put plainly: ATG_Myc_CIS: Attagene CIS-FACTORIAL HepG2 Assay for human Myelocytomatosis (Myc) Proto-Oncogene Transcription Factor (AID 2282990). Particulars: HepG2, Attagene cis-reporter transcription factor activity; actives raise or lower the signal. The essentials:
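Transiently transfected HepG2 cells bearing cis-promoter reporter units for endogenous transcription factors; 24 h exposure. Reporter mRNA measured by RT-PCR, 6-FAM primer extension, HpaI cut and capillary electrophoresis; bidirectional fit relative to DMSO.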

Assay [3] in a line: ATG_NF_kB_CIS: Attagene CIS-FACTORIAL HepG2 Assay for human Nuclear Factor Kappa B (NF-kB) (AID 2282991). To be noted: HepG2 Attagene cis-factorial NF-kB reporter mRNA; actives raise or lower the signal. The gist of the method:
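HepG2 cells transfected with cis-promoter-driven reporter units, so endogenous transcription factor activity is measured. Reporter mRNA quantified 24 h after dosing by RT-PCR and capillary electrophoresis, with bidirectional fitting against DMSO.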

Assay [4] in a line: ATG_NRF2_ARE_CIS: Attagene CIS-FACTORIAL HepG2 Assay for human Nuclear Factor Erythroid 2 Related Factor 2 (NFR2) response to Antioxidant Response Elements (ARE) (AID 2282992).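 For AC50: reporter mRNA level measured by RT-PCR and capillary electrophoresis fluorescence.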 Particulars: HepG2 Attagene ARE/NRF2 reporter, transcription factor activity; actives raise or lower the signal. The gist of the method:
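Multiplexed reporter mRNA profiling in HepG2 after a 24 h chemical exposure. Curves fitted in both directions relative to DMSO negative control.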

A short description of assay [5]: ATG_Oct_MLP_CIS: Attagene CIS-FACTORIAL HepG2 Assay for human Octamer-Binding Transcription Factor (Oct) (AID 2282993). Particulars: HepG2 Attagene cis-factorial Oct reporter, mRNA; actives raise or lower the signal. The gist of the method:
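Readout is reporter transcript level from RT-PCR with fluorescent primer extension and capillary electrophoresis, fitted in both directions against DMSO. Transfected HepG2 reporter units report endogenous factor activity after 24 h dosing.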

The nature of assay [6]: BSK_3C_uPAR: BioMAP Diversity Plus: 3C Assay for Urokinase-type plasminogen activator receptor (uPAR) Biomarker Activity (AID 2282998). To be noted: BioMAP 3C HUVEC, uPAR biomarker ELISA; actives raise or lower the signal. The gist of the method:
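Cell-surface uPAR on HUVEC (3C system) read by ELISA at 24 h post-treatment, with DMSO as baseline and fitting in both directions. Parallel cultures stained with SRB to flag overt cytotoxicity.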
A general note: In an ELISA, binding on a coated surface is turned into a signal by an enzyme label.

A short description of assay [7]: BSK_3C_VCAM1: BioMAP Diversity Plus: 3C Assay for Vascular cell adhesion molecule 1 (VCAM1) Biomarker Activity (AID 2282999). Particulars: BioMAP 3C HUVEC, VCAM1 ELISA, cytokine-stimulated; actives raise or lower the signal. The gist of the method:
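Human umbilical vein endothelial cells (3C system), biomarker read by ELISA 24 h after dosing; bidirectional fit against DMSO baseline. Cytotoxicity tracked by SRB total-protein staining in parallel cultures at biomarker time.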

A short description of assay [8]: BSK_4H_Eotaxin3: BioMAP Diversity Plus: 4H Assay for Eotaxin 3 Biomarker Activity (AID 2283000).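 Note: CCL26 protein level quantified by ELISA in parallel with SRB cytotoxicity check.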 To be noted: primary human endothelial cells (HUVEC); actives raise or lower the signal. The essentials: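 ELISA quantitation of CCL26 (Eotaxin-3) protein from chemically dosed human vascular endothelial cells at 24 h; increases and decreases both scored relative to DMSO-treated baseline.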

The target of assay [9] is human Peroxisome Proliferator-activated Receptor alpha (PPARa), PPARA (gene 5465) (UniProt Q07869). Nature of the assay: ATG_PPARa_TRANS: Attagene TRANS-FACTORIAL HepG2 Assay for human Peroxisome Proliferator-activated Receptor alpha (PPARa) (AID 2283001; active = hit-call score of the fitted dose curve at least 0.9, where 1 is the maximum;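 for AC50: potency for gain of reporter signal over DMSO so agonist or activator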). The essentials:
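Measures transcriptional activity of an exogenous chimeric PPARa-Gal4 protein in transiently transfected HepG2 cells after 24 h dosing. Reporter mRNA quantified via RT-PCR and capillary electrophoresis; DMSO served as negative control.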

Assay [10] deals with human Peroxisome Proliferator-activated Receptor delta (PPARd), PPARD (gene 5467) (UniProt Q03181). Nature of the assay: ATG_PPARd_TRANS: Attagene TRANS-FACTORIAL HepG2 Assay for human Peroxisome Proliferator-activated Receptor delta (PPARd) (AID 2283002; active = hit-call score of the fitted dose curve at least 0.9, where 1 is the maximum). The gist of the method:
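HepG2 cells transiently transfected with GAL4-UAS multiplexed reporter units driven by exogenous chimeric NR-GAL4 proteins; 24 h compound exposure. Reporter mRNA measured by RT-PCR, 6-FAM primer extension, HpaI digestion and capillary electrophoresis; gain of signal fitted relative to DMSO.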

Assay [11] concerns the target human Retinoic Acid Receptor beta (RARb), RARB (gene 5915) (UniProt P10826). Put plainly: ATG_RARb_TRANS: Attagene TRANS-FACTORIAL HepG2 Assay for human Retinoic Acid Receptor beta (AID 2283004; active = hit-call score of the fitted dose curve at least 0.9, where 1 is the maximum). The gist of the method:
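Fluorescent capillary-electrophoresis detection of GAL4-UAS reporter mRNA defines the endpoint, with induction over DMSO-treated wells scored as activity. Transiently transfected human hepatoma HepG2 cells expressing exogenous NR–Gal4 proteins are exposed to test chemicals for 24 h.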

Assay [12] addresses Retinoic acid receptor alpha (Homo sapiens) (UniProt P10276). Nature of the assay: ATG_RARa_TRANS: Attagene TRANS-FACTORIAL HepG2 Assay for human Retinoic Acid Receptor alpha (RARa) (AID 2283005; active = hit-call score of the fitted dose curve at least 0.9, where 1 is the maximum). The essentials:
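HepG2 transiently transfected with multiplex GAL4-UAS reporter units including a human RARa–GAL4 chimera; 24 h compound exposure. Reporter mRNA quantified by RT-PCR, 6-FAM labeling and capillary electrophoresis; gain of signal versus DMSO.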

Assay [13] in a line: BSK_3C_Proliferation: Cell Proliferation Assessment in the BioMAP Diversity Plus: 3C Assay (AID 2283006).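 For AC50: potency may reflect either rise or fall in cell number versus DMSO.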 Particulars: primary human endothelial cells (HUVEC). The gist of the method: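 Human umbilical vein endothelial cells were grown sub-confluent and exposed to chemical for 48 h, then fixed with 10% TCA and stained with 0.1% sulforhodamine B; absorbance at 560 nm gave relative cell number, fitted bidirectionally against DMSO baseline.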

In assay [14] the target is Peroxisome proliferator-activated receptor gamma (Homo sapiens) (UniProt P37231). Put plainly: ATG_PPARg_TRANS: Attagene TRANS-FACTORIAL HepG2 Assay for human Peroxisome Proliferator-activated Receptor-gamma (PPARg) (AID 2283007; active = hit-call score of the fitted dose curve at least 0.9, where 1 is the maximum). The essentials:
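HepG2 cells are transiently transfected with GAL4-UAS reporter units driven by chimeric NR-Gal4 fusions and dosed for 24 h. Reporter mRNA is quantified by RT-PCR, 6-FAM labelling, HpaI digestion and capillary electrophoresis. Induction is scored against DMSO.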

For assay [15], the target named is human Retinoic Acid Receptor gamma (RARg), RARG (gene 5916) (UniProt P13631). Nature of the assay: ATG_RARg_TRANS: Attagene TRANS-FACTORIAL HepG2 Assay for human Retinoic Acid Receptor gamma (RARg) (AID 2283009; active = hit-call score of the fitted dose curve at least 0.9, where 1 is the maximum). The essentials:
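HepG2 cells transiently transfected with multiplexed reporter units expressing chimeric RARg-GAL4 and GAL4-UAS-driven reporters; 24 h compound exposure. Reporter mRNA quantified by RT-PCR with fluorescent labelling and capillary electrophoresis; gain-of-signal fitted relative to DMSO baseline.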

Assay [16] is described as follows: BSK_3C_TissueFactor: BioMAP Diversity Plus: 3C Assay for Tissue Factor Biomarker Activity (AID 2282997). To be noted: BioMAP 3C HUVEC, tissue factor biomarker readout; actives raise or lower the signal. The gist of the method:
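Endothelial monolayers (human umbilical vein, primary) are dosed, incubated 24 h, and assayed for Tissue Factor by ELISA; DMSO serves as negative control for bidirectional fitting.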

In assay [17] the target is Nuclear receptor subfamily 1 group I member 2 (Homo sapiens) (UniProt O75469). Nature of the assay: ATG_PXR_TRANS: Attagene TRANS-FACTORIAL HepG2 Assay for human Pregnane X Receptor (PXR) (AID 2283008; active = hit-call score of the fitted dose curve at least 0.9, where 1 is the maximum). The essentials: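 Measures mRNA induction of a GAL4-UAS-driven reporter in human HepG2 cells transiently expressing PXR fused to Gal4, following 24 h treatment. DMSO served as negative control and baseline.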
Sequence of Nuclear receptor subfamily 1 group I member 2 (Homo sapiens) (O75469 whole entry, looked up, the tested form may be a part): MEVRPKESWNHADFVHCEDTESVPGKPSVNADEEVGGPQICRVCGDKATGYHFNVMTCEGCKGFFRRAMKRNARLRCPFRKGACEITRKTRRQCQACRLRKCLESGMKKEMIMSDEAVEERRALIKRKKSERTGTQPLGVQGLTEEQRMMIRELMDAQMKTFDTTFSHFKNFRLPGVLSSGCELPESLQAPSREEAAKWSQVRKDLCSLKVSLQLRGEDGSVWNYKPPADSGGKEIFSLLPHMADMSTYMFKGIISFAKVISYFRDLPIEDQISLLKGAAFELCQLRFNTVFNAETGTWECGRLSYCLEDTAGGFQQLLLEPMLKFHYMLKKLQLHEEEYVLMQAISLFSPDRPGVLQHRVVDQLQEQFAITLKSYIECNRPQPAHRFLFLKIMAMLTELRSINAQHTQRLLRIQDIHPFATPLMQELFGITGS

Assay [18] can be described thus: ATG_NFI_CIS: Attagene CIS-FACTORIAL HepG2 Assay for human Nuclear Factor I (NFI) (AID 2282989). To be noted: HepG2 cis-regulatory reporter, NFI response element transcription; actives raise or lower the signal. The gist of the method:
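Reporter transcripts were measured by RT-PCR with fluorescent primer extension and capillary electrophoresis 24 h post-treatment. HepG2 cells carried transiently transfected cis-regulated reporter constructs reporting endogenous factor activity; gain or loss fitted against DMSO baseline.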

Assay [19] deals with Cellular tumor antigen p53 (Homo sapiens) (UniProt P04637). Put plainly: ATG_p53_CIS: Attagene CIS-FACTORIAL HepG2 Assay for human p53 Transcription Factor (AID 2282994). Particulars: HepG2 p53 cis-element reporter, Attagene mRNA; actives raise or lower the signal. The gist of the method:
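Multiplexed reporter mRNA assay in human HepG2 liver cells; cis-regulated units report endogenous factor activity. Values come from bidirectional curve fitting against DMSO negative control after 24 h treatment.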

Read-out in assay [20]: Intercellular Adhesion Molecule 1 (ICAM1), ICAM1 (gene 3383)
Put plainly: BSK_3C_ICAM1: BioMAP Diversity Plus: 3C Assay for Intercellular Adhesion Molecule 1 (ICAM1) Biomarker Activity (AID 2283003). To be noted: primary human endothelial cells (HUVEC); actives raise or lower the signal. The gist of the method: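 Primary human umbilical vein endothelial cells in the BioMAP 3C system were exposed to chemicals for 24 h, then ICAM-1 was quantified by ELISA. Activity was fitted bidirectionally against the DMSO negative control baseline.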

Sequence of human Retinoic Acid Receptor gamma (RARg), RARG (gene 5916) (P13631 whole entry, looked up, the tested form may be a part): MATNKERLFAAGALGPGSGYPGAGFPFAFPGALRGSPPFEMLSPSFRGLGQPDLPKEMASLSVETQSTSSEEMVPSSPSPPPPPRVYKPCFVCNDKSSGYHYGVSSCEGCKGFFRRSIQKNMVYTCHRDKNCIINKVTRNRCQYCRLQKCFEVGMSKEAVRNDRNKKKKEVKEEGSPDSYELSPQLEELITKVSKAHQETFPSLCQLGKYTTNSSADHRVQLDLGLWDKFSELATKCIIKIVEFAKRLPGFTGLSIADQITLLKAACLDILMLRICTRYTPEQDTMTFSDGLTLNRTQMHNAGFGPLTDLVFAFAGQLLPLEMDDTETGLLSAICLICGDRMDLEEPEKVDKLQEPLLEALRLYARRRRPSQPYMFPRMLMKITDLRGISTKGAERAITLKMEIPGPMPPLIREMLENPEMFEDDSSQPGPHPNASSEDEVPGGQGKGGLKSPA
Sequence of Myc proto-oncogene protein (Homo sapiens) (P01106 whole entry, looked up): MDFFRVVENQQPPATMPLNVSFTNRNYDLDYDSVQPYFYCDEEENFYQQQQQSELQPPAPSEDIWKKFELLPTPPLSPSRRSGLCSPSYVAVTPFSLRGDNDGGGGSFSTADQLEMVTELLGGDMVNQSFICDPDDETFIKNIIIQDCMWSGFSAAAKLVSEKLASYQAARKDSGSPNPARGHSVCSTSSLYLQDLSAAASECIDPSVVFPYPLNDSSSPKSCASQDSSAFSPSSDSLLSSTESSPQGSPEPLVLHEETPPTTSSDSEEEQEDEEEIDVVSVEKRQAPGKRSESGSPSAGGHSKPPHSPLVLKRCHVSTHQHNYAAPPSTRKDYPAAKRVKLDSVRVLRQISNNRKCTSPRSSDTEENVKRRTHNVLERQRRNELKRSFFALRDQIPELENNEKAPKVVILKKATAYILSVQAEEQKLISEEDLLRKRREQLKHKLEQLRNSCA
Sequence of human Peroxisome Proliferator-activated Receptor alpha (PPARa), PPARA (gene 5465) (Q07869 whole entry, looked up, the tested form may be a part): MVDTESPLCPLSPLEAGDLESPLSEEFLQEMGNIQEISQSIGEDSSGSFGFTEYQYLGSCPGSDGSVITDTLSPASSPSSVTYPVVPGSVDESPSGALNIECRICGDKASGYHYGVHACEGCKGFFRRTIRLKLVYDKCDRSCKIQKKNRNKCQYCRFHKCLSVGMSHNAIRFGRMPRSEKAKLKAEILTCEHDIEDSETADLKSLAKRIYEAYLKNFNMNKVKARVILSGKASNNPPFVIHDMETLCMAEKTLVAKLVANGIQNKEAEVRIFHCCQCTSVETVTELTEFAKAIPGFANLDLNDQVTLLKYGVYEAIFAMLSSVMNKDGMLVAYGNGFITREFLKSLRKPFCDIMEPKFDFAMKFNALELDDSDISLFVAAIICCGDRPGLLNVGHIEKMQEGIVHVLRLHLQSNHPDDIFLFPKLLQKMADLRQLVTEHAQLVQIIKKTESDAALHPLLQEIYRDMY
Sequence of human Peroxisome Proliferator-activated Receptor delta (PPARd), PPARD (gene 5467) (Q03181 whole entry, looked up, the tested form may be a part): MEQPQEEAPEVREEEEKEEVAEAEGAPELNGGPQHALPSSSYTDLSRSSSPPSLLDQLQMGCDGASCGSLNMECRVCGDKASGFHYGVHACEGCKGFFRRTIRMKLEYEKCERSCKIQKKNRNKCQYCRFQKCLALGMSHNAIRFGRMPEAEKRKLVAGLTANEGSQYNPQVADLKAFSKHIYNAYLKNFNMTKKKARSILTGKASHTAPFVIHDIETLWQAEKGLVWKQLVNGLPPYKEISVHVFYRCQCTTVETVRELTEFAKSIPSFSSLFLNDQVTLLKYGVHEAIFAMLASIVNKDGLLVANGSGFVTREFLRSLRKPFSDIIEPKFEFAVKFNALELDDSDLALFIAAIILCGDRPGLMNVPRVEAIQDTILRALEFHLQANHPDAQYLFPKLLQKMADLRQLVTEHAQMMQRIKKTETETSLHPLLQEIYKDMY
Sequence of Peroxisome proliferator-activated receptor gamma (Homo sapiens) (P37231 whole entry, looked up, the tested form may be a part): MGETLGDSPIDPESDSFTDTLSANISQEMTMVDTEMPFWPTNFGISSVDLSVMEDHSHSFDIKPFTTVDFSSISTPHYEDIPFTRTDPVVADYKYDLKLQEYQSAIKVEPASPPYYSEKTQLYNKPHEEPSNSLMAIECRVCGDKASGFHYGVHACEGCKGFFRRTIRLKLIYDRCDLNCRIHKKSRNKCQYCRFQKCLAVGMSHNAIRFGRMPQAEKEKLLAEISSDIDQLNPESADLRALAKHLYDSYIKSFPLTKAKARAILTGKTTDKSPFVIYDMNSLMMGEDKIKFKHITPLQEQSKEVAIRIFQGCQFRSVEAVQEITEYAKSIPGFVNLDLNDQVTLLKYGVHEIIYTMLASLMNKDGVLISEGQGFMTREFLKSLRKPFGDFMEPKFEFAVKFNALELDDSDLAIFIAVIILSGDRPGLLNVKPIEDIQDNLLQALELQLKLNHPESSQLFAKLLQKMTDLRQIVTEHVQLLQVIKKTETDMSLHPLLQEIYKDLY
Sequence of human Retinoic Acid Receptor beta (RARb), RARB (gene 5915) (P10826 whole entry, looked up, the tested form may be a part): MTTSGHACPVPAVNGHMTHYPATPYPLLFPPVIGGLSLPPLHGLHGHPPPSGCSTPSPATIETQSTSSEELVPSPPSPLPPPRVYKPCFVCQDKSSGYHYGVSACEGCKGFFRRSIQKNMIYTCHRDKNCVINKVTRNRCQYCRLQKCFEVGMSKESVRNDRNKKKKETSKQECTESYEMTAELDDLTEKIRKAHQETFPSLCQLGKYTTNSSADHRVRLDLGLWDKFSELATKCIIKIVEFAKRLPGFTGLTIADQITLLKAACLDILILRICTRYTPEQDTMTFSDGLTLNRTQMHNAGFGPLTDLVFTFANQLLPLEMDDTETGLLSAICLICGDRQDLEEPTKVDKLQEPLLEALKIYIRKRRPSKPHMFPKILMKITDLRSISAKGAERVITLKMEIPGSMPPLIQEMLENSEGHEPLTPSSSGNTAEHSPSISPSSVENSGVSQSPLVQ
Sequence of Retinoic acid receptor alpha (Homo sapiens) (P10276 whole entry, looked up, the tested form may be a part): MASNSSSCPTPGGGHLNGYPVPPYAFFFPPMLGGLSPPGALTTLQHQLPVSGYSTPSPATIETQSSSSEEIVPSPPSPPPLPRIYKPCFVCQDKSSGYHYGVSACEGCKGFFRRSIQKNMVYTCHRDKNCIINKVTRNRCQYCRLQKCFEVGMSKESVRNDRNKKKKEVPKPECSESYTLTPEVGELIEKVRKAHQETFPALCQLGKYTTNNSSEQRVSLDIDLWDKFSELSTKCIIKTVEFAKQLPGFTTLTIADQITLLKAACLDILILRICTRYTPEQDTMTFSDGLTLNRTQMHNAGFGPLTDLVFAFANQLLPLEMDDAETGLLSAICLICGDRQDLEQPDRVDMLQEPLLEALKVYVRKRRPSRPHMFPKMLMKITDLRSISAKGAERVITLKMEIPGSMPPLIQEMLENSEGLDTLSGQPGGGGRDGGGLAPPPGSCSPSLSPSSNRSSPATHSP
Sequence of Cellular tumor antigen p53 (Homo sapiens) (P04637 whole entry, looked up): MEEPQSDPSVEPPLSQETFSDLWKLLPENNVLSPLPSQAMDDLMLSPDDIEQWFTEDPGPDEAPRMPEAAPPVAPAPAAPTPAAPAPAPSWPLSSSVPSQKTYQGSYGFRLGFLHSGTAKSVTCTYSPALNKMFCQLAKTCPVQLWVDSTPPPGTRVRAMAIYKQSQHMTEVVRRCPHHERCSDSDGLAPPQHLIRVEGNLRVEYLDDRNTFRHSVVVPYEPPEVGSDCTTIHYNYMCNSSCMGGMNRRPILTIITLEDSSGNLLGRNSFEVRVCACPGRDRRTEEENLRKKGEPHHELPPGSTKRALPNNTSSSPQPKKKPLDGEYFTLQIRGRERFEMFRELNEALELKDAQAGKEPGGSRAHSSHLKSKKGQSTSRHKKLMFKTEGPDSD

As to `CCCCCCCCC(F)(F)C(F)(F)C(F)(F)C(F)(F)C(F)(F)C(F)(F)F`, the compound was classed as inactive in [1], in assay [2], in [3], in assay [4], in assay [6] and in assay [7]. In addition, the outcome in assay [8], in [9], in assay [10], in [11], in assay [12] and in assay [13] was inactive. For the same compound, the result in [14] and in [15] was inactive. For the same compound, the AC50 (in general, the concentration giving half of the maximal activity seen) in assay [5] is 89.3 µM (active).
Take `O=C(O)C(F)(OC(F)(F)C(F)(OC(F)(F)C(F)(F)C(F)(F)F)C(F)(F)F)C(F)(F)F` (stereo unspecified): the call in assay [1], in [2], in assay [3], in assay [4], in assay [5] and in assay [16] was inactive. Besides, the result in [6], in assay [7], in assay [9], in [10], in assay [11] and in assay [12] was inactive. Besides, the compound was classed as inactive in assay [14], in [17] and in [15]. For the same compound, the AC50 in [9] is 108 µM (active).
As for `O=C(O)C(F)(F)C(F)(F)C(F)(F)C(F)(F)C(F)(F)C(F)(F)C(F)(F)C(F)(F)C(F)(F)C(F)F`, the compound was called inactive in [18], in assay [2], in [3], in assay [19], in assay [6] and in [7]. Besides, the result in [20], in assay [11] and in assay [15] was inactive. In addition, the AC50 in assay [4] is 26.3 µM (active); in assay [7], 45.2 µM (active); in assay [9], 19.4 µM (active); in assay [13], 56.7 µM (active) and 47 µM (active); in assay [14], 25.8 µM (active); in assay [17], 64.5 µM (active).
